Results on eight compounds are retold here after PubChem BioAssay (NCI).

Compounds without any hit were thinned out: in the full panel of roughly 83,000, 20% have a hit.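 Cell lines were cultured in 96-well plates, exposed to a single compound concentration, and assessed for percent growth 48 hours later.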 Values without a mark were called inactive. Activity calls are given as the source filed them. The calls were made as follows: active = growth percent below 10; inactive = the rest.

Common to all, as to assay: NCI-60 one-dose screen, 48 h (100 = growth as untreated, 0 = no growth, -100 = all killed)
Holding throughout (conditions): 10 µM unless noted

The test system of assay [1] is SK-MEL-2 melanoma.
The test system of assay [2] is EKVX NSCLC.
For assay [3], the system named is SN12C renal.
The test system of assay [4] is UO-31 renal.
In assay [5] the test system is TK-10 renal.
In assay [6] the test system is ACHN renal.
Assay [7] has as its system CAKI-1 renal.
Assay [8] relates to A498 renal.
For assay [9], the system named is CCRF-CEM leukemia.
In assay [10] the test system is MOLT-4 leukemia.
Assay [11] relates to SR leukemia.
For assay [12], the system named is RPMI-8226 leukemia.
Assay [13] has as its system OVCAR-8 ovarian.
For assay [14], the system named is OVCAR-5 ovarian.
For assay [15], the system named is OVCAR-4 ovarian.
Assay [16] has as its system SK-OV-3 ovarian.
Assay [17] concerns IGROV1 ovarian.
In assay [18] the test system is OVCAR-3 ovarian.
For assay [19], the system named is HS 578T breast.
Assay [20] has as its system NCI/ADR-RES ovarian.

Consider `COc1ccc(-c2cc(=O)c3c(OC)c4ccoc4cc3o2)cc1`, for which the growth in assay [1] is 131%; in [2] it was 86.3%; in assay [3], 93.8%; in [4], 90.7%; in assay [5], 108%; in assay [6] it was 102%. The growth in assay [7] is 103%; in [8], 121%; in assay [9], 109%; in assay [10], 84.7%; in assay [11], 82.4%; in assay [12], 102%. For the same compound, the growth in assay [13] was 99.2%; in assay [14], 93.6%; in assay [15], 109%; in assay [16], 112%; in assay [17], 113%; in assay [18], 106%. In addition, the values for the growth in assay [19] and in [20] were 120% and 96.2%, respectively.
As to `O=C1OCC2=C1C(c1ccncc1)c1cc3c(cc1N2CCO)OCO3` (stereo not given), the growth was 107% in assay [1]; 101% in assay [2]; 100% in assay [3]; 94.7% in assay [4]; 101% in [5]; 105% in [6]. The growth in assay [7] is 99.3%; in [8], 90%; in assay [9] it was 94%; in assay [10], 107%; in assay [11] it was 122%; in [12], 103%. For the same compound, the growth in [13] is 98.8%; in assay [14], 100%; in assay [15], 100%; in [16], 87.3%; in assay [17], 101%; in assay [19] it was 87%. The growth in assay [20] was 104%.
As for `CCOC(=O)c1sc2nc(-c3cccc(OC)c3)nc(N3CCOCC3)c2c1C`, the growth in assay [1] was 93.2%; in assay [2], 87.7%; in [3], 87.5%; in assay [4], 79.7%; in [5] it was 98.1%; in assay [6], 103%. Also, the growth in assay [7] was 79.8%; in assay [8] it was 101%; in assay [9], 98.4%; in assay [10], 93.1%; in assay [11] it was 98.4%; in assay [12], 87.8%. Further, the growth in assay [13] is 102%; in [14] it was 96.6%; in assay [15] it was 96.2%; in assay [16], 102%; in assay [17], 87.3%; in assay [18], 108%. Besides, the growth is 104% in [19] and 90% in assay [20].
For the compound `COc1ccc(-c2nc3cc(C(=O)Nc4cc(OC)c(OC)c(OC)c4)ccc3n2C2CCCCC2)cc1`, the growth in assay [1] was 95.6%; in assay [2] it was 91.8%; in assay [3], 91.7%; in assay [4] it was 78.7%; in assay [5], 111%; in assay [6], 93.2%. The growth is 97.4% in assay [7]; 113% in assay [8]; 94.3% in assay [9]; 83.1% in assay [10]; 57.5% in assay [11]; 91.7% in [12]. The growth was 96.6% in assay [13]; 98.1% in [14]; 109% in assay [15]; 104% in assay [16]; 96.5% in assay [17]; 81.9% in assay [19]. Moreover, in assay [20], the growth is 98.3%.
In the case of `C=CC(COC(c1ccccc1)(c1ccccc1)c1ccccc1)N(CC)CC` (stereo not given), the growth is 85.8% in [1]; 76.1% in assay [2]; 58.3% in [3]; 59.4% in assay [4]; 79.8% in assay [5]; 81.7% in assay [6]. Also, the growth was 67.1% in assay [7]; 73.8% in assay [8]; 59.3% in assay [9]; 8.88% (active) in assay [10]; 44.7% in assay [11]; 10.6% in [12]. Also, the growth in assay [13] was 77%; in [14], 66.1%; in assay [15], 67.9%; in assay [16], 75.5%; in assay [17], 62%; in assay [18], 71.9%. The growth in assay [19] is 85.7%; in assay [20], 62.4%.
As to `CC(C)(C)CC(C)(C)c1ccc(OCCOCC[N+](C)(C)Cc2ccccc2)cc1`, the growth was -69.4% (active) in assay [1]; 22.3% in assay [2]; -29.2% (active) in assay [3]; 86.1% in assay [4]; -0.335% (active) in [5]; 73.2% in assay [6]. Further, the growth is 97.3% in assay [7]; 17.7% in assay [8]; -25.8% (active) in assay [9]; -20% (active) in [10]; -50.8% (active) in assay [11]; -60.3% (active) in assay [12]. The growth in [13] is -65.7% (active); in assay [14] it was 29.6%; in assay [15], -16% (active); in assay [17], -45.9% (active); in assay [18], -35% (active); in assay [19] it was 26.1%. Moreover, the growth in assay [20] is 112%.
As for `Cn1ccnc1C(=O)/C=C/c1ccccc1`, the growth in assay [1] was 46.9%; in assay [2], -9.85% (active); in assay [3] it was 41.6%; in [4] it was -33.7% (active); in [5], 15.3%; in assay [6], 33%. Further, the growth was 11.7% in assay [7]; -15.9% (active) in assay [8]; 9.1% (active) in assay [9]; 70% in assay [10]; 18.9% in [11]; -8.79% (active) in assay [12]. The growth in assay [13] was 20.9%; in [14] it was 38.7%; in [15] it was 26.8%; in assay [16], 27.5%; in assay [18] it was 0.598% (active); in assay [19], -2.82% (active). The growth in [20] was 20.9%.
For the compound `COc1ccc(C(=O)COc2ccc(/C=C3\COc4ccc(OC)cc4C3=O)cc2)cc1`, the growth was 68.1% in [1]; 103% in assay [2]; 100% in assay [3]; 85.8% in assay [4]; 105% in assay [5]; 99.8% in assay [6]. Besides, the growth in assay [7] is 99.1%; in [8], 100%; in assay [9], 7.46% (active); in assay [10] it was 55.5%; in assay [11], 2.54% (active); in assay [12] it was -5.51% (active). In addition, the growth was 44.3% in [13]; 108% in [14]; 92.1% in [15]; 105% in assay [16]; 104% in assay [18]; 81.7% in assay [19]. Also, the growth in assay [20] was 80.7%.
